Test results reported in PubChem BioAssay.
Values joined by “and” are separate entries in the source; they are usually repeats but may differ in a detail not shown here. Identical values can stand only once. A number with no mark means an inactive call. A call without a number means that no potency is given here. For some assays here: Potency and affinity values are given separately. Active and inactive are the calls of the source. Unless noted, no rule for the calls is given here.

How the values were obtained:
[1] = antimalarial activity against Dd2 strain (AID 2302;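 active = growth inhibition above 50% at the single 2 µM test dose, taken to imply half-maximal potency below 2 µM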); conditions: P. falciparum Dd2 in RBCs, LDH growth readout, 72 h; at 2 µM; stronger effect = higher value
[2] = HepG2 cytotoxicity, primary screen, cytotoxicity control for P. falciparum antimalarial project, cell-based, ATP luminescence (AID 2303;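 active = inhibition above 50%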); conditions: HepG2 viability, 24-48 h, at 10 µM, stronger effect = higher value
[3] = molecular target: L-lactate dehydrogenase (Plasmodium falciparum (isolate CDC / Honduras)) (UniProt Q27743); test: PfLDH activity inhibition – cell lysate, 3D7 strain, counter-screen for P. falciparum growth inhibition project (AID 2304); conditions: P. falciparum 3D7 crude extract, LDH APAD/NBT absorbance; at 2 µM; stronger effect = higher value
[4] = inhibition of 3D7 malaria parasite growth – strain 3D7 (AID 2306); conditions: P. falciparum 3D7 erythrocytic growth, LDH absorbance, 72 h; at 2 µM; stronger effect = higher value
[5] = molecular target: Calcium-dependent protein kinase 1 (Plasmodium falciparum (isolate 3D7)) (UniProt P62344); test: PfCDPK1 kinase inhibitors, biochemical, TCAMS library (AID 1159585; cut-off not given, nearly all actives have IC50 up to about 0.98 µM;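 also: inhibitors leave more ATP so luminescence rises with inhibition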); conditions: recombinant PfCDPK1, Kinase-Glo ATP depletion luminescence
[6] = molecular target: Plasmodium falciparum protein kinase 6 (PK6, PF3D7_1337100) (UniProt Q8IDW1); test: PfPK6 kinase inhibitors, biochemical, TCAMS library (AID 1159586); conditions: recombinant PfPK6, Kinase-Glo ATP depletion luminescence
[7] = molecular target: Protein kinase 7 (PK7), Plasmodium falciparum 3D7 (PF3D7_0213400) (UniProt Q7YTF7); test: inhibition of Plasmodium PK7 catalytic activity – biochemical, TCAMS antimalarial set, Kinase-Glo luminescence (AID 1159587); conditions: recombinant PfPK7, Kinase-Glo ATP depletion luminescence
[8] = molecular target: Calcium-dependent protein kinase 4 (Plasmodium falciparum (isolate 3D7)) (UniProt Q8IBS5); test: PfCDPK4 kinase inhibitors, biochemical, TCAMS library (AID 1159588; cut-off not given, nearly all actives have IC50 up to about 0.91 µM); conditions: recombinant PfCDPK4, Kinase-Glo ATP depletion luminescence
Calcium-dependent protein kinase 4 (Plasmodium falciparum (isolate 3D7)), sequence (Q8IBS5 whole entry, looked up): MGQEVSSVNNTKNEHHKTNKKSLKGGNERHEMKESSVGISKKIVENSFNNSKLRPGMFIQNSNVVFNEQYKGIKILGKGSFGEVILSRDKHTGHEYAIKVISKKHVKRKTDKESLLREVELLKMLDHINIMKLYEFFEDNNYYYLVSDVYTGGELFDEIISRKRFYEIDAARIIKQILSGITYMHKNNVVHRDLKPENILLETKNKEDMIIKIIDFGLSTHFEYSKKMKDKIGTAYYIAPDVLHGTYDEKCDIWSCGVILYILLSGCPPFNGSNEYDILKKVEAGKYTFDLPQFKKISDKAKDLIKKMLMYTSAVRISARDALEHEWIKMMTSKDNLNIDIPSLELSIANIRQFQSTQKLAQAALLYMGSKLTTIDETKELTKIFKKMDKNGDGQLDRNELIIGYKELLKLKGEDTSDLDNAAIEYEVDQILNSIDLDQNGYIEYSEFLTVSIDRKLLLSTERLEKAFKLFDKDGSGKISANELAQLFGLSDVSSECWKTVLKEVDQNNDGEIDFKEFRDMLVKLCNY

Plasmodium falciparum protein kinase 6 (PK6, PF3D7_1337100), sequence (Q8IDW1 1-305): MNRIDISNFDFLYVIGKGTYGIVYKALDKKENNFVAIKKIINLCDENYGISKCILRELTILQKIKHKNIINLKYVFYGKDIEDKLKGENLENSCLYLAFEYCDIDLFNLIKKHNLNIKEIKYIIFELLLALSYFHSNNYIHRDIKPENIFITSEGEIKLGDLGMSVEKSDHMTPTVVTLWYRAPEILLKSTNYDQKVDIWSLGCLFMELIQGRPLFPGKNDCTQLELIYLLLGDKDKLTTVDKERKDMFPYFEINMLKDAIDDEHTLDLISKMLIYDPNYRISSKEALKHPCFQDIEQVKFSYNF
Calcium-dependent protein kinase 1 (Plasmodium falciparum (isolate 3D7)), sequence (P62344 whole entry, looked up): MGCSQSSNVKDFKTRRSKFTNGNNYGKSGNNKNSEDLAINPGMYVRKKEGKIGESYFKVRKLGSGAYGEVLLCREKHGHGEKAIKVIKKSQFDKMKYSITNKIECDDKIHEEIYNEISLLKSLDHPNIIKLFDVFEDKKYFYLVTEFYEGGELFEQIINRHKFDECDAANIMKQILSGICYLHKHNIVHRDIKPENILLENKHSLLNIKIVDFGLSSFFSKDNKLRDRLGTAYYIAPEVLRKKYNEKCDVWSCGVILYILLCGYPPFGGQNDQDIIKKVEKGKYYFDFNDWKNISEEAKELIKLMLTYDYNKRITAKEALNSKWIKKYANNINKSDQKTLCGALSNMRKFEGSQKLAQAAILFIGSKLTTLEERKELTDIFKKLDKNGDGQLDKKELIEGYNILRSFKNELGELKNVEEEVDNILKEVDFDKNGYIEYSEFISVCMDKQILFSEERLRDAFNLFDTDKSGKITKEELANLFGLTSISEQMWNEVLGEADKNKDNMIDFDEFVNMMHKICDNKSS
L-lactate dehydrogenase (Plasmodium falciparum (isolate CDC / Honduras)), sequence (Q27743 whole entry, looked up): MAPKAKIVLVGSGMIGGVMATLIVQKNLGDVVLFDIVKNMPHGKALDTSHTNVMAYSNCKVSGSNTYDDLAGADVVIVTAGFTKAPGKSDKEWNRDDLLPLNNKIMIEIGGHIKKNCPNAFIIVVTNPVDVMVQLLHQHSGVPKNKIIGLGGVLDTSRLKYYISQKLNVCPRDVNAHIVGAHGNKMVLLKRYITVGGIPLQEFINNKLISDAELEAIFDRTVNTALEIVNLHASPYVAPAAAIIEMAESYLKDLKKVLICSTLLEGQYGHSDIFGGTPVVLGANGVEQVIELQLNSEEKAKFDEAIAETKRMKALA
Protein kinase 7 (PK7), Plasmodium falciparum 3D7 (PF3D7_0213400), sequence (Q7YTF7 1-343): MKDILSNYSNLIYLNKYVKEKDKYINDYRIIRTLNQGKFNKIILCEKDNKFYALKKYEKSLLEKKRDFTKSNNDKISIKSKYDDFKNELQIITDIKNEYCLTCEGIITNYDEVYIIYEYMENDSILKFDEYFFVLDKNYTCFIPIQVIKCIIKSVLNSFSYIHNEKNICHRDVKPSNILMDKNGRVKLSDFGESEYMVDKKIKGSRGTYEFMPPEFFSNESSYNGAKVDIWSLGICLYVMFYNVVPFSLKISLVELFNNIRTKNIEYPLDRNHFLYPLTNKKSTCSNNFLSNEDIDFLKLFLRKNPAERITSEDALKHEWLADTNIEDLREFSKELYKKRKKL

Compound	growth inhibition [1]	inhibition [2]	inhibition [3]	growth inhibition [4]	outcome [5]	outcome [6]	outcome [7]	outcome [8]
COc1ccc(C[C@@H](C)NC[C@H](O)c2cccc(Cl)c2)cc1F	76% (active)	2%	-2%	88% (active)	inactive	inactive	inactive	inactive
O=C(CCc1ccc(Cl)cc1Cl)NC1CCC(CN2CCC(c3c[nH]c4ccccc34)CC2)CC1 (stereo unspecified)	4% and 45%	33% and 44%	-4% and 2%	97% (active) and 100% (active)	inactive	inactive	inactive	inactive
CC(C)CCNC(=O)c1cc(C(=O)c2cc(F)ccc2O)cn(CCC(C)C)c1=O	45%	14%	-1%	100% (active)	inactive	inactive	inactive	inactive
O=C(NCCC1CCN(CCc2c[nH]c3ccccc23)CC1)Nc1ccc(Cl)c(Cl)c1	5%	18%	-2%	101% (active)	inactive	inactive	inactive	inactive
CCCCCCCn1c(=O)c(C(=O)Nc2c(C)cccc2C)c(O)c2ccccc21	42%	6%	-2%	90% (active)	inactive	inactive	inactive	inactive
COc1nc(N)ncc1C(=O)NC1CN2CCC1CC2 (stereo unspecified)	0%	26%	-1%	92% (active)	inactive	inactive	inactive	inactive
CC[C@H]1CN2CC[C@H]1C[C@H]2[C@H](O)c1cc(-c2ccc(F)cc2C)nc2ccc(OC)cc12	100% (active)	-2%	-3%	99% (active)	inactive	inactive	inactive	inactive
COC(=O)/C=C/c1ccc(C[C@@H](C)NC[C@H](O)c2cccc(C(F)(F)F)c2)cc1	93% (active)	41%	-6%	97% (active)	inactive	inactive	inactive	inactive
CC[C@H]1CN2CC[C@H]1C[C@H]2[C@H](O)c1cc(/C=C/c2ccc(F)cc2)nc2ccc(OC)cc12	99% (active)	55% (active)	-1%	99% (active)	inactive	inactive	inactive	inactive
OC1(c2ccc(Cl)c(C(F)(F)F)c2)CCN(CCOC2c3ccccc3CSc3ccc(Cl)cc32)CC1 (stereo unspecified)	58% (active)	3%	6%	95% (active)	inactive	inactive	inactive	inactive
O=C(NC1CCC(CN2CCC(c3c[nH]c4ccccc34)CC2)CC1)c1ccc(-c2cc(C(F)(F)F)ccc2Cl)o1 (stereo unspecified)	34%	5%	3%	102% (active)	inactive	inactive	inactive	inactive
COC(=O)c1ccc(CC(C)NCC(O)c2cccc(I)c2)cc1 (stereo unspecified)	54% (active)	15%	-2%	87% (active)	inactive	inactive	inactive	inactive
CN(C)c1cccc(NC(=O)NC2N=C(c3ccccc3)c3ccccc3N(CC(=O)N(C)c3ccccc3)C2=O)c1 (stereo unspecified)	80% (active)	1%	4%	99% (active)	inactive	inactive	inactive	inactive
CCC1CN2CCc3cc(OC)c(OC)cc3C2CC1CC1NCCc2c1[nH]c1ccc(O)cc21 (stereo unspecified)	100% (active)	45%	-7%	99% (active)	inactive	inactive	inactive	inactive
COc1ccc(CN2CCN(CCOC(c3ccccc3)c3ccc(Cl)cc3)CC2)c(O)c1 (stereo unspecified)	98% (active)	12%	0%	99% (active)	inactive	inactive	inactive	inactive
COc1ccc(C=CC(=O)NC2CCC(CN3CCC(c4c[nH]c5ccccc45)CC3)CC2)cc1OC (stereo unspecified)	85% (active) and 72% (active)	15% and 14%	1% and -1%	100% (active) and 101% (active)	inactive	inactive	inactive	inactive
O=C(NC1CCC(CN2CCC(c3c[nH]c4ccccc34)CC2)CC1)c1cc(-c2ccccc2Cl)n(-c2cccc(Cl)c2)n1 (stereo unspecified)	24%	58% (active)	4%	95% (active)	inactive	inactive	inactive	inactive
O=C(/C=C/c1cccc(F)c1)NC1CCC(CN2CCC(c3c[nH]c4ccccc34)CC2)CC1 (stereo unspecified)	31% and 28%	39% and 35%	-1% and 0%	98% (active) and 99% (active)	inactive	inactive	inactive	inactive
O=C(/C=C/c1ccc(Cl)c(Cl)c1)NC1CCC(CN2CC[C@H](c3c[nH]c4ccccc34)[C@@H](O)C2)CC1 (stereo partly specified)	87% (active)	30%	-7%	101% (active)	inactive	inactive	inactive	inactive

Compound	growth inhibition [1]	inhibition [2]	inhibition [3]	growth inhibition [4]	outcome [5]	outcome [6]	outcome [7]	outcome [8]
COc1cccc(/C=C/C(=O)NC2CCC(CN3CCC(c4c[nH]c5ccccc45)CC3)CC2)c1 (stereo unspecified)	26% and 38%	19% and 30%	-1% and 6%	94% (active) and 100% (active)	inactive	inactive	inactive	inactive
CC1(CCCCN2CC=C(c3c[nH]c4ccccc34)CC2)C(=O)Nc2ccccc21 (stereo unspecified)	90% (active)	3%	4%	94% (active)	inactive	inactive	inactive	inactive
Oc1ccccc1CNCC(O)c1cccc(C(F)(F)F)c1 (stereo unspecified)	97% (active)	1%	0%	100% (active)	inactive	inactive	inactive	inactive
CCCCC1(NC(=O)[C@H](CC(C)C)Nc2ccc(C#N)c3ccccc23)CCCCC1	47%	37%	5%	96% (active)	inactive	inactive	inactive	inactive
COc1cccc(C(=O)C2CC2CN2CC=C(c3c[nH]c4ccc(OC)nc34)CC2)c1 (stereo unspecified)	89% (active)	8%	-2%	94% (active)	inactive	inactive	inactive	inactive
S=C(NCC1CCCCC1)NC1CCC(CN2CCC(c3c[nH]c4ccccc34)CC2)CC1 (stereo unspecified)	10%	29%	6%	88% (active)	inactive	inactive	inactive	inactive
Cc1ccc(CC(C)NCC(O)c2cccc(C#N)c2)cc1 (stereo unspecified)	86% (active)	2%	-2%	94% (active)	inactive	inactive	inactive	inactive
CN1CC=C(c2c[nH]c3ccc(Br)cc23)CC1	80% (active)	-3%	1%	88% (active)	inactive	inactive	inactive	inactive
O=C(/C=C/c1ccc(Cl)c(Cl)c1)N1CC[C@H]2C[C@H](N3CCC(c4c[nH]c5ccccc45)CC3)CC[C@@H]2C1	99% (active)	31%	0%	100% (active)	inactive	inactive	inactive	inactive
CC(C)CNCc1ccc(-c2cccc(CN(C(=O)Nc3ccccc3)C3CCN(Cc4ccccc4)CC3)c2)cc1	95% (active)	48%	4%	101% (active)	inactive	inactive	inactive	inactive
C=C[C@H]1CN2CC[C@H]1C[C@H]2[C@H](OS(=O)(=O)O)c1ccnc2ccccc12	15%	8%	5%	99% (active)	inactive	inactive	inactive	inactive
O=C(/C=C/c1cc(F)cc(C(F)(F)F)c1)N1CCC(CN2CCC(c3c[nH]c4ccccc34)CC2)CC1	74% (active)	32%	3%	101% (active)	inactive	inactive	inactive	inactive
Oc1ccc(CN2CCN(CCOC(c3ccccc3)c3ccc(Cl)cc3)CC2)cc1Cl (stereo unspecified)	97% (active)	11%	-3%	98% (active)	inactive	inactive	inactive	inactive
COc1ccc(OC)c(C=CC(=O)NC2CCC(CN3CCC(c4c[nH]c5ccccc45)CC3)CC2)c1 (stereo unspecified)	62% (active)	43%	-4%	98% (active)	inactive	inactive	inactive	inactive
COc1ccc(C[C@H](C)NC[C@H](O)c2cccc(Cl)c2)cc1F	75% (active)	6%	-2%	89% (active)	inactive	inactive	inactive	inactive
C=CCOc1ccccc1CNCC(O)c1cccc(C(F)(F)F)c1 (stereo unspecified)	98% (active)	10%	-1%	99% (active)	inactive	inactive	inactive	inactive
O=C(/C=C/c1ccc(Cl)c(Cl)c1)N1CCC(CN2CCC(c3c[nH]c4ccc(O)cc34)CC2)CC1	100% (active)	44%	-7%	101% (active)	inactive	inactive	inactive	inactive
N#Cc1c(Cl)cccc1Oc1ccc(S(=O)(=O)NC2CCC(CN3CCC(c4c[nH]c5ccccc45)CC3)CC2)cc1 (stereo unspecified)	36% and 16%	31% and 29%	3% and -3%	101% (active) and 85% (active)	inactive	inactive	inactive	inactive
